# Assay results from PubChem BioAssay (Tox21).
# Values joined by “and” are separate entries in the source; they are usually repeats but may differ in a detail not shown here. Equal entries are not always repeated. Active and inactive are the calls of the source. A call without a number means that no potency is given here. The call rests on the fitted dose curve; in most records, active means well fitted curve in the direction sought with a large enough effect in the repeat runs; inconclusive means weak or mixed curves; inactive means flat fitted curve, though single readings scatter.
# Assay: qHTS assay to test for compound auto fluorescence at 535 nm (green) in HEK293 cells (AID 720680)
# Conditions: green autofluorescence 485/535 nm; series mostly up to 91.3 µM; fluorescence, % of fluorescein: at the top concentration
# Text: U.S. Tox21 Program National Center for Advancing Translational Sciences [NCATS] NIH Chemical Genomics Center [NCGC] U.S. Environmental Protection Agency [EPA] National Institutes of Environmental Health Sciences [NIEHS] National Toxicology Program [NTP] U.S. Food and Drug Administration [FDA] Tox21 Assay Overview: Compound auto fluorescence often interferes with screening of the compound library against various biological targets and signaling pathways. Some of these compounds may have fluorophoric properties. Such properties may interfere with the assay outputs resulting in false positives and/or negatives. To decrease such complications and ensure the compound activities are relevant in terms of biological response, the Tox21 10K compound library was screened for auto fluorescence. From the fluorophores used as reporter signals in our screening assays, the auto fluorescence equivalencies of compounds against three fluorophores have been evaluated: Triamterene, Fluorescein and Rose Bengal sodium for blue, green and red fluorescence, respectively. The fluorescence intensities were measured using Excitation/Emission wavelengths at 405/460nm, 485/535nm and 540/590nm for blue, green and red labels, respectively. This assay includes the green fluorescence data.
# Tox21 Assay Protocol Summary: 2,000 HEK293 cells in 5 uL of culture medium containing 10% dialyzed FBS per well were dispensed into black wall/clear bottom 1536-well plates using a Multidrop Combi Dispenser (Thermo Scientific). The assay plates were incubated for 4-5 hr at 37C to allow cell attachment to the well bottom, followed by the transfer of 23 nL compound or DMSO vehicle by a pintool work station (Kalypsys, San Diego, CA). After the assay plates were incubated overnight at 37C and 5% CO2, fluorescence intensities in the assay plates were measured by an Envision (PerkinElmer, Shelton, CT) plate reader using three labels for measuring blue, green and red fluorescence at […] 460, 535 and 590nm respectively.
# Potency means the concentration at half of the fitted maximal effect; tags describe the fitted curve by direction and shape or compound fluorescence and quenching.
SMILES,Potency,"fluorescence, % of fluorescein"
CC(=O)O[C@]1(C(C)=O)CC[C@H]2[C@@H]3C=C(Cl)C4=CC(=O)[C@@H]5C[C@@H]5[C@]4(C)[C@H]3CC[C@@]21C,inactive,
Cc1ccc(C)c(O)c1C,inactive,
O=C1OC2(c3cc(Br)c(O)c(Br)c3Oc3c2cc(Br)c(O)c3Br)c2c(Cl)c(Cl)c(Cl)c(Cl)c21,,8.21% (inactive)
CCCCCCCCCC(=O)OC,inactive,
C=C(C)C1CC=C(C)CC1 (stereo not given),inactive,
CNCCCC12CCC(c3ccccc31)c1ccccc12,inactive,
CCCCOCCOCCOCCO,inactive,
CC(C(=O)O)c1cccc(C(=O)c2ccccc2)c1 (stereo not given),inactive,
COC(=O)C1=C(C)NC(C)=C(C(=O)OCCN(C)Cc2ccccc2)C1c1cccc([N+](=O)[O-])c1 (stereo not given),inactive,
O=CCCCC=O,inactive,
OCCO,inactive,
Cc1[nH]c(=O)c(C#N)cc1-c1ccncc1,inactive,
c1ccc2sc(SSN3CCOCC3)nc2c1,inactive,
C[C@]12CC[C@H]3[C@@H](CCC4=CC(=O)CC[C@@]43C)[C@@H]1CC[C@@H]2C(=O)CO,inactive,
COc1ccc(OC)c(C(O)CNC(=O)CN)c1 (stereo not given),inactive,
C=CC(C)(CCC=C(C)C)OC(C)=O (stereo not given),inactive,
CCCCc1oc2ccccc2c1C(=O)c1cc(I)c(OCCN(CC)CC)c(I)c1,inactive,
COc1c(Cl)c(Cl)c(Cl)c(Cl)c1Cl,inactive,
CC(CCC(=O)O)(c1ccc(O)cc1)c1ccc(O)cc1,inactive,
C#C[C@]1(O)CC[C@H]2[C@@H]3CCC4=Cc5oncc5C[C@]4(C)[C@H]3CC[C@@]21C,inactive,

SMILES,Potency,"fluorescence, % of fluorescein"
COc1cc([C@@H]2c3cc4c(cc3[C@H](O)[C@H]3COC(=O)[C@H]23)OCO4)cc(OC)c1OC,inactive,
c1ccc2cc(Nc3ccc(Nc4ccc5ccccc5c4)cc3)ccc2c1,inactive,
Nc1ccccc1N,inactive,
CN(C)c1nc(N(C)C)nc(N(C)C)n1,,0.0818% [at 18.6 µM] (inactive) and -0.032% [at 3.72 µM] (inactive)
C#C[C@]1(O)CC[C@H]2[C@@H]3CCc4cc(OC)ccc4[C@H]3CC[C@@]21C,inactive,
CC(C)Oc1ccc2c(=O)c(-c3ccccc3)coc2c1,inactive,
CCCCOCCOCCO,inactive,
CN(C)CCC=C1c2ccccc2CCc2ccccc21,inactive,
OC(CCl)CCl,inactive,
CC(=O)c1ccccn1,inactive,
CC(C)OB(OC(C)C)OC(C)C,inactive,
O=C(Nc1ccc(Cl)cc1)Nc1ccc(Cl)c(Cl)c1,inactive,
CC(=O)C1(C)CC2=C(CCCC2(C)C)CC1C (stereo not given),inactive,
Cc1cc2nc3c(=O)[nH]c(=O)nc-3n(C[C@H](O)[C@H](O)[C@H](O)CO)c2cc1C,35.5 µM [fluorescent] (active) [middle of 4 runs],
CC(C)(C)NC(=O)[C@H]1CC[C@H]2[C@@H]3CC[C@H]4NC(=O)C=C[C@]4(C)[C@H]3CC[C@]12C,inactive,
Cc1c(OCC(F)(F)F)ccnc1CS(=O)c1nc2ccccc2[nH]1 (stereo not given),inactive,
CCC(C)CO (stereo not given),inactive,
NNc1ccc(C(=O)O)cc1,inactive,
C=C(C)C(=O)OCCOC(=O)C(=C)C,inactive,
CCCCC(CC)COP(=O)(OCC(CC)CCCC)OCC(CC)CCCC (stereo not given),inactive,
